Experimental data: ChEMBL document CHEMBL4513216, “Probing the Open Global Health Chemical Diversity Library for Multistage-Active Starting Points for Next-Generation Antimalarials” (ACS Infect Dis, 2020)
Screen size: about 69,000 compounds; about 8,600 (12%) showed an effect of 50% or more. This excerpt belongs to a sample that is enriched for strong results.

System: Plasmodium berghei
Experiment: Screen against P. berghei liver stage (PbLuc), transformed with Luciferase, at 10uM
Assay type: functional, HepG2
Details: tested at 10 uM

Compound	INHIBITION
Cc1ccc2c(n1)N(CCn1cccn1)CCN(C(=O)NC(C)C)C2	-32%
COc1cccc(CN2CCCC2c2cncc(Nc3nncs3)n2)c1 (stereo unspecified)	-29.9%
CC(C)CN1CCS(=O)(=O)[C@@H]2CCN(S(=O)(=O)N(C)C)CC[C@@H]21	20.1%
CCCN1CCC(NCc2cccc(CN3CCOC(C)C3)c2)CC1 (stereo unspecified)	21.1%
O=C1CC2(CCN(C(=O)c3ccccn3)CC2)Oc2c(Br)cc(Br)cc21	34.2%
O=C(NC1CCN(C2CC2)CC1)N1CCN(c2cnccn2)CC1	37.9%
Cc1cnccc1CN(C)Cc1c[nH]nc1-c1ccc(F)cc1F	18.6%
Cn1nc(C2CCNCC2)c2c(C(=O)NC3CC3)cc(C3CC3)nc21	59.8%
CN(C)CCN(C)C(=O)c1cn(CC2CCCCC2)nn1	-9.54%
CCc1ccc(C2CCCCCN2C(=O)CNC(=O)C2CC2)o1 (stereo unspecified)	63.7%
CN(Cc1ccc(F)cc1)C(=O)NCC1(N2CCOCC2)CCSC1 (stereo unspecified)	36.8%
Cc1ccccc1N1CCCN(C(=O)CCCS(N)(=O)=O)CC1	21.6%
COc1cc(C)c(-c2ccc(F)c3c2OC(CN)C3)cc1C (stereo unspecified)	55.1%
O=C1CCCCCN1Cc1ncnn1Cc1c(F)cccc1Cl	5.46%
CN1CC(C(=O)NCc2cccnc2OCc2ccccc2)CC1=O (stereo unspecified)	55.1%
OC(CN1CCC(c2ccn[nH]2)CC1)c1ccc(F)cc1 (stereo unspecified)	-12.2%
c1csc(CN2Cc3nccn3CC(Cn3cncn3)C2)c1 (stereo unspecified)	-22.1%
CCc1nnc(CNC(=O)CCC2CCCCN2C)s1 (stereo unspecified)	6.72%
O=C(Cc1ccc(F)cc1)NCCNc1cc(N2CCCC2)cnn1	34.6%
c1cncc(CN(CCCn2ccnc2)CC2CCOC2)c1 (stereo unspecified)	44.8%
O=C1Nc2ccccc2/C1=C1\CCCN1	43.4%
Cn1c(C2CCCN2C(=O)CN2CCCC2=O)nc2ccccc21 (stereo unspecified)	24.7%

Compound	INHIBITION
O=C(NCCC1CN(Cc2c[nH]cn2)CCO1)c1ccccc1O (stereo unspecified)	18.6%
COCCCN1Cc2cccc(NC(=O)c3ccccc3Cl)c2C1	50%
CN(CCOc1ccc(C#N)cc1)CC1CC1	-24.7%
CN(C)Cc1cnc2n1CCN(C(=O)Cc1ccsc1)CC2	11.3%
CC[C@H](C)[C@H](N)C(=O)Nc1nc(-c2cnc(N(C)C)nc2)cs1	21.9%
CN(C)c1cc(C(=O)Nc2cccnc2N2CCSCC2)ccn1	2.97%
COc1ccc(OC)c(CNCc2c(C)nc3sc(C)cn23)c1	10.8%
CCc1oc(C(=O)NCCSc2ncn[nH]2)cc1CN1CCCC1	37.9%
CN(C)S(=O)(=O)N1CCN(C(=O)OC(C)(C)C)CC12CCCCC2	27.5%
CC(=O)N1CCC2(CC1)CN(CC(C)C)CC21CCNC1=O (stereo unspecified)	-33.1%
Cc1cc(-c2ccc(=O)n(C3CCN(C(=O)C4CC4)CC3)n2)c(C)o1	23%
Cc1ccc(NC2CCCN(C3Cc4ccccc4C3)C2)nn1 (stereo unspecified)	34.9%
CCN1CC2(CC1=O)CN(C(=O)N(C)C)CCN(S(C)(=O)=O)C2 (stereo unspecified)	31.9%
CCCc1nc(CNC(=O)Cc2cc(C)no2)cs1	31.6%
Cc1nc(-c2ccccc2)ccc1C(=O)N1CCN(CCO)CC1	71.2%
Cc1ccc(Nc2nccc(C3CCN(CC(N)=O)C3)n2)nc1 (stereo unspecified)	88.1%
CC(=O)N1CCCC(c2nc(-c3ccccc3)c[nH]2)C1 (stereo unspecified)	16.6%
CCOCCCNC(=O)CN(c1ccc(F)c(F)c1)S(C)(=O)=O	43.3%
CCC(CC)C(=O)N1CCC(c2nn(CCN)c3nccnc23)C1 (stereo unspecified)	41.2%
CCOCC1CN(C(=O)COc2ccccc2)Cc2cn(C)nc21 (stereo unspecified)	5.96%
N#CCCN(CCN1CCOCC1)Cc1ccc(F)c(Br)c1	20.4%
Cc1nc(N2CCCC2)nc2c1CN(C(=O)NC(C)C)CC2	-9.74%

Compound	INHIBITION
CC(=O)Nc1ccc(OCc2noc(C(=O)N3CCCCC3)n2)cc1	17.1%
CC(=O)Nc1nccn1Cc1ccccc1Cl	50.5%
CCc1cc2c(N3CCCC(c4cc(C(N)=O)[nH]n4)C3)ncnc2s1 (stereo unspecified)	55%
COc1ccc(CN(C)c2nccc(-c3cn(C)nc3C)n2)cc1	-7.76%
O=C1COC2(CCN(C(=O)c3ccoc3)CC2)CN1Cc1cccnc1	0.112%
Cc1cc(-c2ccccc2C(=O)O)nc(C2CCCN(C(C)C)C2)n1 (stereo unspecified)	13%
CSCc1nc(CCNC(=O)C2CCCN(C(C)=O)C2)cs1 (stereo unspecified)	-90.8%
CCC(C(=O)NCc1cc(N2CCOCC2)ncn1)n1cccn1 (stereo unspecified)	36.7%
CCOCCCNC(=O)C(NC(=O)Cc1cccs1)c1ccccc1 (stereo unspecified)	34.2%
CCc1c(-c2ccccc2)nc2c(c(C)c(C)n2CCN(C)C)c1N	45%
CCN(c1ccc(C(=O)N2CCC(C(N)=O)CC2)cc1)S(=O)(=O)CC	47.3%
CC(C)(C)n1ncc2c(=O)n(CC(=O)NCc3ccco3)cnc21	-28.5%
O=C(C1CCCCN1Cc1nccn1CC(F)(F)F)N1CCCC1 (stereo unspecified)	58.9%
CN(C)[C@@H]1CCN(c2ncc(F)cn2)[C@H]1Cc1cccnc1	9.72%
CCn1nc(CNC(=O)C2CCCN(CC(N)=O)C2)c2ccccc21 (stereo unspecified)	67.2%
CCCc1cncnc1N1CCCC2(CCC(=O)N(C3CCCC3)C2)C1 (stereo unspecified)	32.4%
O=C(NCCc1ccn(-c2ccccc2)n1)N1CCC1	26.9%
CCn1cncc1-c1nc2c([nH]1)CC(C)(C)CNC2=O	-23.2%
COc1ccc(CN2CCC3(CC2)NC(=O)CC3c2ccncc2)cc1 (stereo unspecified)	30.7%
Cc1ccc(F)c(C(=O)Nc2c(C(N)=O)n[nH]c2C)c1	-18.3%
O=C(NCC1CCC1)c1ccnc(-n2ccnc2)c1	-13.6%
Cc1cnn(CC2CN(CC(=O)N(C)Cc3ccccc3)CCO2)c1 (stereo unspecified)	13.3%

Compound	INHIBITION
O=C(CNCC1CCCN1c1cccnn1)NCCc1cccs1 (stereo unspecified)	28%
COc1ccccc1C1(CNc2snc(Cl)c2C#N)CCOCC1	53.4%
Cc1ccc(CS(=O)(=O)CC(=O)NCCCOC(C)C)cc1	15.6%
Cc1nc(C)n(CC(=O)N2CCCC(c3nc(C)n4c(C)csc34)C2)n1 (stereo unspecified)	8.12%
CCc1cc(=O)n(CCNC(=O)Nc2ccc(OC(F)(F)F)cc2)cn1	28%
Cn1cc2ncn([C@H]3CCN(Cc4ccccc4)C3)c(=O)c2n1	-25.1%
Cn1cc(CN2CCC3(CCCCN3S(C)(=O)=O)CC2)cn1	27.6%
O=C(CCc1nc(-c2ccsc2)no1)NCC1CCN(C2CC2)C1 (stereo unspecified)	69%
COc1ccc(S(N)(=O)=O)cc1C(=O)N(C)Cc1cc(C)on1	51.2%
CCC(C)(C)n1nnnc1C(c1cccs1)N1CCCCC1 (stereo unspecified)	21.7%
Cc1cc2nc(SCC(=O)NC(C)C)n(Cc3ccco3)c(O)c-2n1	12.6%
CCN1CC2(CC1=O)CN(C(=O)C(C)C)CCN(S(=O)(=O)CC)C2 (stereo unspecified)	52.3%
Cc1ccc(N2CC[C@@H]3O[C@@H](c4ccncn4)C[C@H]3C2)nn1	37.8%
Cc1ccc(O)c(CNCC(C)c2nc3ccccc3o2)n1 (stereo unspecified)	43.1%
Cc1ccccc1-n1ncc2c(=O)n(CCN3CCCCC3)cnc21	-51.1%
Cc1ccccc1NC1CCN(C(=O)CCc2ccco2)CC1	-26.6%
COc1cccc(CNC(=O)N2CCN(Cc3cc(C)on3)CC2)c1	-1.62%
O=C(O)C1(n2ccnc2)CCN(Cc2cc3ccccc3o2)CC1	30.9%
CCS(=O)(=O)N1CCC(c2nn(CCN(C)C)c3ncccc23)C1 (stereo unspecified)	9.63%
Cn1cc(CN2CCC3(CC2)CCN(C(=O)c2cscn2)C3)cn1	38.5%
CCC(CO)N(Cc1cccs1)C(=O)CSC (stereo unspecified)	-36.3%
Cc1noc([C@H]2C[C@H]3OCC[C@H]3N(C3CCC3)C2)n1	92%

Compound	INHIBITION
CN1CCN(Cc2cn3c(n2)CN(Cc2cccnc2)CC3)CC1	30.7%
CN1CCN(C2CCN(CC(O)c3ccccc3F)CC2)C1=O (stereo unspecified)	17.065%
Cc1noc(C2CCC3(CCN(C(=O)c4ccn(C)n4)CC3)O2)n1 (stereo unspecified)	-0.371%
Cc1cc(C)cc(N(C)S(=O)(=O)c2cc(C(=O)O)cs2)c1	34.7%
O=C(NCCn1ccnc1)C1COCC(=O)N1Cc1ccccc1 (stereo unspecified)	66.1%
c1cc(-c2nc3c(c(NCCc4c[nH]cn4)n2)CCNCC3)ccn1	5.41%
CN(CC(=O)NS(=O)(=O)c1ccc(F)cc1)Cc1ccccc1	50%
Cc1cc(S(=O)(=O)N(C)CC(N)=O)ccc1Br	34.6%
O=C(O)COc1ccccc1CN1CCCC1c1cnccn1 (stereo unspecified)	47.2%
CN(C)CC(=O)N1CCC2(CC1)COC(COc1ccccn1)C2 (stereo unspecified)	35.3%
CCN(Cc1ccoc1)C(=O)NC1CCN(CC=C(C)C)CC1	57.2%
Cc1ccc(C(=O)N2CCOCC3(CCN(C4CCOCC4)C3)C2)o1 (stereo unspecified)	14.1%
COCCOC1CCN(C(C(=O)O)c2c(Cl)cccc2OC)CC1 (stereo unspecified)	50.3%
COc1ccc(C(C)CCNC2CCN(c3ccccn3)CC2)cc1 (stereo unspecified)	53.4%
CC(=O)c1cccc(NC(=O)CN2CCCCC2C2OCCO2)c1 (stereo unspecified)	1.81%
Cc1csc(CN(C)C(=O)Nc2cnn(CC3CCCO3)c2)n1 (stereo unspecified)	0.825%
COc1ccc(C[C@H]2CN(C(=O)CN(C)C)CC[C@H]2OC)cc1	41.6%
CC(C)n1[nH]c(=O)c2c1NC(=O)CC2c1cccc(Br)c1 (stereo unspecified)	-6.61%
